Experiment [1] concerns Wnt5a (protein binding on small-molecule microarray). Kind of experiment: small molecules binding Wnt5a protein – biophysical, small-molecule microarray, 635/667 nm fluorescence, primary screen (AID 1142).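 Also: fluorescence read at 667 nm with signal to noise per printed feature.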 The conditions noted are these: 635 nm fluorescence, higher = more signal.
The nature of experiment [2]: ATP-based viability of Huh7 replicon cells – cell-based, CellTiter-Glo luminescence, basal, 48 h, cytotoxicity control for HCV replication inhibitor project, primary screen (AID 1143).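 Also: Huh7 hepatoma cells carrying a hepatitis C replication reporter with no stimulus; test concentration not given here.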 Conditions: higher = more signal, called active from +8 up or from −8 down. A general note: A replicon is a self-replicating genome or part of one, used to study replication in cells.
The nature of experiment [3]: Pseudomonas biofilm growth suppression – PAO1 strain, BacTiter-Glo luminescence, LB-PBS, primary screen (AID 1144). Conditions: P. aeruginosa PAO1 biofilm, 12 h, higher = more signal.
A short description of experiment [4]: basal CRE-LacZ reporter activity in PC12 – cell-based, unstimulated, primary screen (AID 1145). The conditions noted are these: no forskolin, luminescence, 4.5 h, higher = more signal, called active from +8 up or from −8 down.
Experiment [5] in a line: forskolin-driven CRE-LacZ activity in PC12 – cell-based, CRE-LacZ reporter, forskolin-stimulated, primary screen (AID 1146).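 Also: PC12 cells with 6xCRE LacZ reporter stimulated by forskolin 10 µM; beta-galactosidase reporter signal reflecting CREB driven transcription.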 Conditions: luminescence, 4.5 h, higher = more signal, called active from +8 up or from −8 down.
The target in experiment [6] is Streptavidin (Streptomyces avidinii) (UniProt P22629). The experiment is described as follows: compounds binding control protein streptavidin – biophysical, small-molecule microarray, 635/667 nm fluorescence, artefact control for SMM compound annotation, primary screen (AID 1147).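 Also: signal reflects streptavidin binding to arrayed compounds as a control protein.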 The conditions noted are these: higher = more signal.
Streptavidin (Streptomyces avidinii), sequence (P22629 whole entry, looked up): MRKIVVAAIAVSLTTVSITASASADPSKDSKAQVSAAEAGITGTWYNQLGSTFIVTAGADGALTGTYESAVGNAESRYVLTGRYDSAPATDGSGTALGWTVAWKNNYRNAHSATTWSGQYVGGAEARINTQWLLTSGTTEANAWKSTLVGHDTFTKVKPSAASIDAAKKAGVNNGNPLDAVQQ
Experiment [7] can be described thus: probe aInhba binding on compound microarray – biochemical, small-molecule microarray, 635/667 nm fluorescence, primary screen (AID 1148).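 Also: score merges 667nm spot fluorescence with signal-to-noise for antibody binding to printed compounds.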 The conditions noted are these: higher = more signal.
Experiment [8] deals with Torsin-1A (Homo sapiens) (UniProt O14656). The experiment is described as follows: TOR1A wild-type binding on microarray – cell lysate, small-molecule microarray, lysate, 635/667 nm, primary screen (AID 1149). The conditions noted are these: COS7 hTOR1A-WT lysate, 635 nm fluorescence, higher = more signal.
Torsin-1A (Homo sapiens), sequence (O14656 whole entry, looked up): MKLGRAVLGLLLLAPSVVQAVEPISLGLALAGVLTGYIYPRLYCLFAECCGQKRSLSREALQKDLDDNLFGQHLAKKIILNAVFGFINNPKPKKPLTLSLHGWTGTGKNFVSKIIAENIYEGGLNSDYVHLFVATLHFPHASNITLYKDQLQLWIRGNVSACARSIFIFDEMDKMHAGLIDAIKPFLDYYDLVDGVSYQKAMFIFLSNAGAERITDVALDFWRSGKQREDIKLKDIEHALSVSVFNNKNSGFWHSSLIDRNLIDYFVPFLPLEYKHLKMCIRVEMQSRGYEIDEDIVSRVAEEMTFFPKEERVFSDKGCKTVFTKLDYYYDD
For experiment [9] the target is unchanged. The experiment is described as follows: torsin A mutant lysate binding on microarrays – cell lysate, small-molecule microarray, COS7 lysate, 635/667 nm fluorescence, primary screen (AID 1150).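 Also: score pools 667 nm emission and signal to noise measuring lysate protein binding.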 The conditions noted are these: COS7 hTOR1A mutant lysate, 635 nm fluorescence, higher = more signal.
Experiment [10] concerns Sonic hedgehog protein (Shh). Kind of experiment: Sonic hedgehog microarray binding compounds – biochemical, small-molecule microarray, 635/667 nm fluorescence, primary screen (AID 1151).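 Also: Shh protein binding to compounds spotted on small-molecule microarray slides; score combines spot fluorescence intensity with signal-to-noise across triplicate slides.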 Conditions: 635 nm fluorescence, higher = more signal.

Activity calls are given as the source filed them. Unless noted, no rule for the calls is given here.

`CCCC[C@H]1C[C@@H]1[C@@H]1N(P(=O)(c2ccccc2)c2ccccc2)C[C@@](O)(c2ccccc2)CC12CC2`: the composite z-score in [1] was -0.0443; in experiment [6] it was 1.15; in experiment [7], 0.108; in experiment [8], -0.318; in [9] it was 0.409; in experiment [10] it was -1.02. Further, the z-score was -3.13 (inactive) in experiment [2], 0.922 (inactive) in [3], -0.185 (inactive) in [4] and 1.18 (inactive) in experiment [5].

As to `CCOC(=O)C[C@H]1[C@H](OC(=O)c2ccc(C(=O)c3ccccc3)cc2)[C@@H](NC(=O)Cc2ccc(OC)cc2)c2cc(OCCCO)ccc2N1C(=O)c1ccc2ccccc2n1`, the composite z-score is 0.112 in experiment [1]; 0.619 in experiment [6]; 0.158 in experiment [7]; -0.202 in [8]; 0.561 in [9]; 0.671 in experiment [10]. The z-score in [2] is 0.0378 (inactive); in experiment [3], -0.193 (inactive); in experiment [4] it was 0.745 (inactive); in experiment [5], -0.668 (inactive).

Consider `CC(CO)N1C(=O)[C@@H]2C3C(=O)OCCC/C=C\[C@H]3OC23C=CCN(CCN2CCOCC2)C(=O)[C@@H]13` (stereo not given in full), for which the composite z-score is 0.0719 in experiment [1]; -0.254 in [6]; -0.201 in experiment [7]; -0.951 in experiment [8]; -0.776 in experiment [9]; 1.21 in experiment [10]. Besides, the z-score is 0.795 (inactive) in experiment [2], -1.1 (inactive) in experiment [3], -0.476 (inactive) in experiment [4] and -0.183 (inactive) in [5].

As for `CCCCN1CC=CC23O[C@@H]4/C=C\CCCOC(=O)C4[C@H]2C(=O)N(CCCO)[C@@H]3C1=O` (stereo not given in full), the composite z-score in experiment [1] is -0.311; in experiment [6], -1.3; in experiment [7], -0.105; in experiment [8] it was -1.36; in experiment [9], -1.64; in experiment [10] it was -0.0567. In addition, the z-score in experiment [2] is 0.275 (inactive); in experiment [3], 0.0302 (inactive); in experiment [4] it was -0.0778 (inactive); in [5], 0.241 (inactive).

With `C=C(CCCC)/C(=C/C[C@@H](OC(C)=O)c1ccccc1OCCO)c1cc(C(=O)OC)ccc1OC`, the composite z-score in experiment [1] is -0.115; in experiment [6], -0.478; in [7], -0.15; in [8], 0.0851; in experiment [9] it was 0.0547; in experiment [10], 0.566. Moreover, the z-score in experiment [2] is -0.774 (inactive); in experiment [3], -0.341 (inactive); in experiment [4], 16 (active); in experiment [5], -1.14 (inactive).

For `COc1ccc([Si](C)(C)[C@@H]2[C@@H](CC(=O)N3Cc4ccccc4C[C@H]3CO)O[C@]3(C(=O)N(Cc4cccc(N5CCC5=O)c4)c4ccccc43)[C@H]2C)cc1`, the composite z-score in experiment [1] was 0.103; in [6], 0.244; in experiment [7], -0.0463; in [8], 0.589; in [9] it was 0.61; in experiment [10], 1.45. For the same compound, the z-score in experiment [2] is -3.42 (inactive); in [3] it was -0.0211 (inactive); in experiment [4] it was 2.03 (inactive); in experiment [5], 1.34 (inactive).

As for `CCCC=C(CCC)[C@@H](NC(=O)OCC(C)C)c1ccccc1`, the composite z-score is 1.33 in experiment [1]; 0.576 in experiment [6]; 0.613 in [7]; 0.0387 in experiment [8]; -0.0475 in [9]; 0.661 in experiment [10]. For the same compound, the z-score is -3.28 (inactive) in experiment [2], 0.173 (inactive) in experiment [3], 0.766 (inactive) in experiment [4] and 1.43 (inactive) in [5].

`OB1C=CCC(CCc2ccccc2)O1` (stereo not given): the composite z-score in [1] is -0.248; in [6] it was -0.492; in experiment [7], -0.385; in experiment [8] it was -0.459; in experiment [9], -0.643; in [10], 0.192. The z-score is -2.16 (inactive) in experiment [2], -1.35 (inactive) in experiment [3], 0.672 (inactive) in [4] and -1.28 (inactive) in [5].

Take `[N-]=[N+]=Nc1ccccc1C[C@]1(C(=O)NCc2ccccc2)N=C(c2ccc(OCCCO)cc2)O[C@H]1c1ccccc1N=[N+]=[N-]`: the composite z-score was 0.933 in [1]; 1.73 in experiment [6]; -0.156 in experiment [7]; 0.109 in [8]; 0.286 in experiment [9]; -0.4 in [10]. In addition, the z-score was -4.05 (inactive) in experiment [2], 0.0249 (inactive) in experiment [3], 1.77 (inactive) in experiment [4] and -0.741 (inactive) in experiment [5].

In the case of `CN(C)C(=O)[C@]1(Cc2ccccc2)N=C(c2ccc(OCCCO)cc2)O[C@@H]1c1ccccc1N=[N+]=[N-]`, the composite z-score in experiment [1] worked out at 0.435; in experiment [6], 1.06; in [7] it was 0.143; in experiment [8], 0.37; in experiment [9], 0.523; in [10], 0.0841. The z-score was -4.22 (inactive) in experiment [2], 0.54 (inactive) in experiment [3], -0.459 (inactive) in experiment [4] and -1.58 (inactive) in experiment [5].

For the compound `CCCC[C@@H]1C[C@H]1[C@@H](NC(=O)c1cccnc1)c1ccc(Cl)cc1`, the composite z-score in experiment [1] was -0.769; in [6] it was -1.44; in [7], -0.335; in experiment [8] it was -1.57; in [9], -0.419; in experiment [10], -1.35. The z-score was -1.25 (inactive) in experiment [2], -0.128 (inactive) in experiment [3], -0.368 (inactive) in experiment [4] and 0.834 (inactive) in experiment [5].

These data come from PubChem BioAssay.
